Assay outcomes as filed in PubChem.
Mtb hypoxia rep – PubChem AID 1159583; M. tuberculosis hypoxia-regulated fluorescent reporter, fluorescence; fluorescence inhibition, % (test concentration not listed); actives 0.1% (n = 300,000); in the data active = fluorescence inhibition mostly above about 23%, no sharp cut-off; inactive = mostly below about 17%
FadD28 FP inh – inhibitors of FadD28 bisubstrate probe binding, primary screen, biochemical, fluorescence polarization, single point; Mycobacterium tuberculosis FadD28 fatty-acid-AMP ligase; inhibition, % at 12.5 µM; actives 0.22% (n = 360,000); in the data active = inhibition above about 8.5%, passing the limit was not always enough; inconclusive = no clear call, values can overlap the other calls
PrP UTR inh – inhibition of PrP 5' UTR reporter expression; cell-based PrP 5' UTR mRNA reporter, plate reader; actives 0.35% (n = 340,000); inhibition, % (no concentration beside the values); in the data active = inhibition above about 52%; note: 0 = median of the neutral control wells
Mtb BioA inh – M. tuberculosis BioA enzyme inhibitors, primary screen, biochemical, plate reader, single point, HTS; actives 0.096% (n = 360,000); inhibition, % at 9.99 µM; purified M. tuberculosis BioA enzyme; 7,8-diaminopelargonic acid synthase BioA (Mycobacterium tuberculosis); in the data active = inhibition above about 40%; inconclusive = no clear call, values can overlap the other calls
SSB-PriA inh – inhibitors of Klebsiella pneumoniae PriA binding to SSB C-terminal tail, primary screen, biochemical, AlphaScreen. AID 1272365, 2023. inhibition, % at 33 µM. AlphaScreen SSBct-PriA binding, biotinylated peptide. actives 0.6% (n = 430,000); in the data active = inhibition mostly above about 37%, no sharp cut-off; inactive = mostly below about 20%;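 note: plate controls were negative control peptide for no effect and reference peptide for full effect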
TcdB inh – TcdB glycohydrolase inhibitors, primary screen, biochemical, single point, plate reader; AID 652162, 2013; Toxin B (Clostridioides difficile), P18177; actives 0.24% (n = 350,000); TcdB glycohydrolase enzymatic assay; inhibition, % at 9.99 µM; in the data active = inhibition above about 10%
Target sequence (P18177 whole entry, looked up): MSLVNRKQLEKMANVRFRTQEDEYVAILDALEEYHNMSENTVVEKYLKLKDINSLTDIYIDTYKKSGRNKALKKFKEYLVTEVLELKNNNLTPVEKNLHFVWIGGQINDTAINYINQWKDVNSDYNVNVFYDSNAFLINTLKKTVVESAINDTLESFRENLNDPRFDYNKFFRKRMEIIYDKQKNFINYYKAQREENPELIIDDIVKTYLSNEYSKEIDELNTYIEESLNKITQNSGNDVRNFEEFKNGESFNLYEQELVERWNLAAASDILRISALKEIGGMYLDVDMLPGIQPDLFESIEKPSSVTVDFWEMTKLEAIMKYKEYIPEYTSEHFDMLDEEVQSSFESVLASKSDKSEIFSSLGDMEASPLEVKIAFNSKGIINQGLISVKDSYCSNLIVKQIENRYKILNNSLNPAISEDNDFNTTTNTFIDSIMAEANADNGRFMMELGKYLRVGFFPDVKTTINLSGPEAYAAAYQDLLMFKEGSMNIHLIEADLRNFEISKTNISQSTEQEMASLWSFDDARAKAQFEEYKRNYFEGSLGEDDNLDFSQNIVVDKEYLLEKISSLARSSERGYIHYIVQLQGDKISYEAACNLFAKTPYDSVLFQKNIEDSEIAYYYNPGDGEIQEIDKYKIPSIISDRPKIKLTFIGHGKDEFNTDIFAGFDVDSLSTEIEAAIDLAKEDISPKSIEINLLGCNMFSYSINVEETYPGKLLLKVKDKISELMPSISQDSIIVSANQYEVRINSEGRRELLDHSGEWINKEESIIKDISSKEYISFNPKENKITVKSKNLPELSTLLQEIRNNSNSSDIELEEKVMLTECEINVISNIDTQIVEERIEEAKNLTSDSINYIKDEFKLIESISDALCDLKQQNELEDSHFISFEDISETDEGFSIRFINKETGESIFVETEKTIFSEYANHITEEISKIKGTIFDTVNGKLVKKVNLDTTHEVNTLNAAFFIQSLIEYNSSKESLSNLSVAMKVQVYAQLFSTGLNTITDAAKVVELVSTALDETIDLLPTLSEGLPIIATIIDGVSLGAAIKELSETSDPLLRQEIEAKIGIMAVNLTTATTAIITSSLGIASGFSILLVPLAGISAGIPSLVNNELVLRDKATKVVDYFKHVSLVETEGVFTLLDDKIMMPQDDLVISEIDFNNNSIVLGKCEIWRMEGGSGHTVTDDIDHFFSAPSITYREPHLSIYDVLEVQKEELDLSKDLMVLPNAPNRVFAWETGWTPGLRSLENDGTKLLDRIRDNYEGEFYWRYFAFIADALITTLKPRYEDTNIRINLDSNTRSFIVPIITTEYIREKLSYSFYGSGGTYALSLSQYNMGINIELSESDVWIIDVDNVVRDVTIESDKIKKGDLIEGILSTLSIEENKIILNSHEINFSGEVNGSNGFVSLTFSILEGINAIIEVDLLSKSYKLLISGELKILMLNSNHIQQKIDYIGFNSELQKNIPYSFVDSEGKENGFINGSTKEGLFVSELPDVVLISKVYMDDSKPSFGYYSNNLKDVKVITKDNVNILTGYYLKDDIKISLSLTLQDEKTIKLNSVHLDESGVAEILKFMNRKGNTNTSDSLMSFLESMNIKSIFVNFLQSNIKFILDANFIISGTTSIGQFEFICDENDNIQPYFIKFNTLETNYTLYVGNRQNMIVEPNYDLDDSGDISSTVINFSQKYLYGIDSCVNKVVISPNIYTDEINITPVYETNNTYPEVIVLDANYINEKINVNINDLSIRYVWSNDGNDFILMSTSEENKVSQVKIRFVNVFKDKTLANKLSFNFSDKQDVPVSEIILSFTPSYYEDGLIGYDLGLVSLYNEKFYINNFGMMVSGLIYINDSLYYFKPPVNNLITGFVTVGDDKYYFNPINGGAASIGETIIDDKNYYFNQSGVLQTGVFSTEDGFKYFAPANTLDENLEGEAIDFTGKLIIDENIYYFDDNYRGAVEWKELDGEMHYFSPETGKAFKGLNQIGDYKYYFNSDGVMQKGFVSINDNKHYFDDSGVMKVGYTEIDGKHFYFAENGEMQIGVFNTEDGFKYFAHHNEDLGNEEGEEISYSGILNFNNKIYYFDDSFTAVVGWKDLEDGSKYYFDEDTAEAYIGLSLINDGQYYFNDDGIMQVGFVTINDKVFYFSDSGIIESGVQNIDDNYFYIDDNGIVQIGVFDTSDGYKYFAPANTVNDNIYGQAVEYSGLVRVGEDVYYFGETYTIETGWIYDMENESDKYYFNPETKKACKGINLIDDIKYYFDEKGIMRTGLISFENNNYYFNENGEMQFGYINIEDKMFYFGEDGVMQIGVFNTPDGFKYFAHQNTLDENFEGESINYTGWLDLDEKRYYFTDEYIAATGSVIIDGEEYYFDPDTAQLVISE
* marks the source's active call; other numbers are inactive results; ? = inconclusive; . = no result given; ! = not active in a repeat. Rows were chosen to be rich in hits. Some 1% of all compounds tested hit in one or more screens of this group.

SMILES | Mtb hypoxia rep | FadD28 FP inh | PrP UTR inh | Mtb BioA inh | SSB-PriA inh | TcdB inh
COc1ccc(N2CCN(c3oc(COc4ccccc4)nc3C#N)CC2)cc1 | 14 | -4 | -14 | -1 | -20 | .
COc1cc(Br)cc2cc(C(=O)NNC(=O)c3ccncc3)c(=O)oc12 | . | . | . | . | 1 | .
CCCCn1c(NS(=O)(=O)c2ccc(C)cc2)c(S(=O)(=O)c2ccccc2)c2nc3ccccc3nc21 | . | 3 | 18 | 1 | 23 | 1
COc1cc(Cn2nc(C3CC3)c3cnn(-c4cccc(Cl)c4)c3c2=O)cc(OC)c1 | . | . | . | . | -12 | .
C[C@@H](O)C#Cc1ccc([C@@H]2[C@H]3CN(CC4CCOCC4)CCCCN3[C@H]2CO)cc1 | . | . | . | -3 | . | -1
Cc1ccc(CNC(=O)c2nnn(CC(=O)Nc3cccc(C)c3C)c2N)cc1 | 1 | -1 | 2 | 2 | -2 | 0
NNC(=S)Nc1cccc(-c2n[nH]c(=S)o2)c1 | 11 | 9.5* | -10 | 3 | 2 | 0
Cc1c(C(=O)Nc2cnn(CC3COc4ccccc4O3)c2)cnn1-c1ccccc1 (stereo unspecified) | . | . | . | . | 1 | .
CC(C)NC(=O)CSc1cccc2cccnc12 | . | . | . | . | 34 | .
CC(Oc1ccc(F)cc1)C(=O)Nc1nc(-c2ccccn2)cs1 (stereo unspecified) | 12 | -4 | 28 | 1 | 57* | 0
Cc1ccc(OCc2nc(C#N)c(N3CCOCC3)o2)cc1 | . | . | . | . | 82* | .
c1ccc(CNc2nc(-c3ccccc3)nc3ccccc23)cc1 | 0 | -9 | -23 | 0 | -40 | 1
CCN(CC)c1ccc(C=C2C(=O)OC3(CCCCC3)OC2=O)cc1 | 5 | -3 | -11 | . | -10 | 3
CC(=O)N1CCc2c(sc(NC(=O)c3ccc([N+](=O)[O-])s3)c2C#N)C1 | . | . | . | . | 23 | .
O=c1oc2ccccc2nc1/C=C(\O)c1ccccc1 | 46* | 0 | . | 0 | -7 | 1
O=C(Cn1cc(-c2ccc(F)cc2)cn1)N1CCC(S(=O)(=O)c2ccc(F)cc2)CC1 | . | . | . | . | 3 | .
O=C(CSc1ncnc2c1cnn2-c1ccccc1)N1CCOCC1 | . | . | . | . | -14 | .
CCOC(=O)CSc1cccc2cccnc12 | . | -4 | -9 | 4 | 99* | .
Cc1csc(NN=Cc2ccccn2)n1 | 4 | . | . | . | 58* | .
Cc1ccc(C(=O)N(Cc2ccco2)c2c(N)n(Cc3ccccc3)c(=O)[nH]c2=O)cc1 | . | -4 | . | 0 | . | 1
O=C(CN1CCCCC1)Nc1sc2c(c1C(=O)Nc1ccc(F)cc1)CCCC2 | . | . | . | . | -13 | .
Cc1cccc(C)c1NC(=O)CSc1cccc2cccnc12 | . | . | . | . | 49 | .
O=C(NCc1ccccc1)c1ccc2c(=O)[nH]c3c(C(=O)NCC4CCCO4)sc(=S)n3c2c1 (stereo unspecified) | 20 | 23* | 0 | 2 | 5 | 0
O=C(NC[C@H]1[C@H](c2ccccc2)[C@@H](CO)N1C(=O)Cc1ccncc1)C1CCC1 | . | . | . | -3 | . | -3
CCCn1nc(C(=O)NC2CCCC2)c2ccccc2c1=O | -5 | 1 | 3 | -3 | -8 | 1
SMILES | Mtb hypoxia rep | FadD28 FP inh | PrP UTR inh | Mtb BioA inh | SSB-PriA inh | TcdB inh
CSc1cccc(NS(=O)(=O)c2ccc3c(c2)NC(=O)C(C)C(=O)N3)c1 (stereo unspecified) | -9 | -5 | -15 | 0 | 1 | 0
Cc1cc(/C=C\c2ccc3cc(N(C)C)ccc3[n+]2C)c(C)n1-c1ccccc1 | . | 2 | 73* | 0 | . | .
CC(=O)[C@@]1(O)Cc2c(O)c3c(c(O)c2[C@H](O[C@H]2C[C@H](N)[C@H](O)[C@H](C)O2)C1)C(=O)c1ccccc1C3=O | . | 74* | . | -94 | . | -3
Cc1cc(C(=O)Nc2nc(-c3ccccn3)cs2)on1 | . | . | . | . | 94* | .
O=C(CN1CC(=O)Oc2ccccc21)Nc1nc(-c2ccccn2)cs1 | . | . | . | . | 100* | .
C=CCNc1nc(-c2ccc(O)c(C(N)=O)c2)cs1 | . | 0 | -15 | 2 | 10 | .
Cc1ccccc1-n1c(C)nnc1SCC(=O)NC1CCCc2ccccc21 (stereo unspecified) | -7 | 1 | -16 | . | 4 | .
CCn1nc(C)cc1C(=O)N1CCCC(C(=O)c2ccc(Oc3ccccc3)cc2)C1 (stereo unspecified) | 7 | -2 | -1 | 2 | -6 | 1
Cc1ccc(S(=O)(=O)Nc2nc3ccc(S(C)(=O)=O)cc3s2)cc1 | 2 | -2 | -15 | 0 | 40* | -2
Cc1cccc(NC(=O)C2Cc3ccccc3CN2C(=O)OCc2ccccc2)c1C (stereo unspecified) | 2 | -1 | -11 | . | -7 | 2
O=C(CCc1ccc(Oc2cc([N+](=O)[O-])cc([N+](=O)[O-])c2)cc1)N1CCCCC1 | . | -2 | -17 | 3 | 45* | .
O=c1c2ccccc2nc(/C=C/c2ccccc2)n1-c1ccccc1O | 12 | -4 | . | 3 | -2 | 3
CC(=NNC(=O)c1c[nH]c2ccccc12)c1ccc(C)s1 | 9 | . | . | . | 4 | .
Cc1ccc(S(=O)(=O)NCc2ccc3[nH]c(C)cc3c2)cc1 | -4 | -1 | -5 | -3 | 43* | 0
COc1ccc2cc3c(nc2c1)OCC3 | 19 | 0 | -17 | -2 | 0 | 11*
Cc1ccc([N+](=O)[O-])cc1-c1[nH]c(-c2ccc(O)c(O)c2)nc1-c1ccccc1 | -1 | 13* | -8 | -1 | 49 | .
COc1ccccc1-c1nc(S(=O)(=O)c2ccccc2)c(N2CCCCC2)o1 | -1 | -1 | -11 | -4 | 2 | 1
CCOC(=O)C1=C(COC(=O)c2ccc(OC)c(S(=O)(=O)N3CCOCC3)c2)NC(=O)NC1C (stereo unspecified) | 18* | -1 | -17 | 4 | 8 | 1
Cc1ccc2c(c1)c(C)cc[n+]2Cc1ccccc1 | 11 | 1 | -14 | 2 | -8 | .
Cc1ccc(S(=O)(=O)N[C@H]2C=C[C@@H](CC(=O)NCCCN(C)C)O[C@@H]2CO)cc1 | . | . | . | 2 | . | -1
O=C(CSc1cccc2cccnc12)Nc1ccc(C(=O)O)cc1 | . | . | . | . | 133* | .
O=[N+]([O-])c1ccc(Nc2c([N+](=O)[O-])ccc3c2=NC2(CCCCC2)N=3)cc1 | . | . | . | . | 90* | .
O=C(CCN1C(=O)/C(=C/c2ccco2)SC1=S)Nc1ccc(C(=O)O)c(O)c1 | . | 11* | 3 | 1 | 6 | 0
COc1cc([N+](=O)[O-])ccc1NC(=O)Oc1ccc(NC(C)=O)cc1 | . | -1 | -40 | 2 | 18 | 10*
